Consider one sequence from article PMC7862700, “An all-to-all approach to the identification of sequence-specific readers for epigenetic DNA modifications on cytosine”.

Common to all, as to experiment: DAPPL (digital affinity profiling via proximity ligation, sequencing); 10 mM Tris-HCl pH 7.5, 50 mM NaCl, 1 mM DTT, 4% glycerol, room temperature, 30 min; GST-TFs on glutathione beads, 16-mer random dsDNA library, 0.1% formaldehyde crosslink after washing; high values mean tight binding
Test [1] has as its target T1, FEV (Homo sapiens, UniProt Q99581 1-238).
T1 sequence: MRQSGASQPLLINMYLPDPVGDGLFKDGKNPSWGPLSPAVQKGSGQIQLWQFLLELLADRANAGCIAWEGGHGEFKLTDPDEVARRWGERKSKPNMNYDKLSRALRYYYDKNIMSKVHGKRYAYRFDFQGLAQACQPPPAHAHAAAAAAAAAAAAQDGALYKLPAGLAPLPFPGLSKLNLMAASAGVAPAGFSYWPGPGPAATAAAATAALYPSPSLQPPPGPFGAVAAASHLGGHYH
The conditions noted are these: protein: recombinant; tags: N-terminal GST; dsDNA, one strand shown. Put shortly: (§1)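 Yeast served to express human transcription factors as GST fusions, which were then captured on glutathione beads and labelled with DNA barcodes. Pooled with a tag-only sample, they were incubated with 200 nmole of a 16-mer random double-stranded DNA library for 30 min at room temperature in Tris/NaCl/DTT/glycerol buffer, washed, crosslinked with 0.1% formaldehyde, ligated by proximity, amplified by PCR and sequenced. Dividing each hexamer's read frequency for a factor by its frequency for the tag-only sample gives the binding signal.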

The target in test [2] is ETV5 (Homo sapiens, UniProt P41161 1-510). The settings on record: protein: recombinant; tags: N-terminal GST; dsDNA, one strand shown. Put shortly:
as §1

The target of test [3] is HSF1 (Homo sapiens, UniProt Q00613 1-529). The conditions noted are these: protein: recombinant; tags: N-terminal GST; chain copies: 3; dsDNA, one strand shown. Put shortly:
as §1

Test [4] concerns the target T2, SPIC (Homo sapiens, UniProt Q8N5J4 1-248).
T2 sequence: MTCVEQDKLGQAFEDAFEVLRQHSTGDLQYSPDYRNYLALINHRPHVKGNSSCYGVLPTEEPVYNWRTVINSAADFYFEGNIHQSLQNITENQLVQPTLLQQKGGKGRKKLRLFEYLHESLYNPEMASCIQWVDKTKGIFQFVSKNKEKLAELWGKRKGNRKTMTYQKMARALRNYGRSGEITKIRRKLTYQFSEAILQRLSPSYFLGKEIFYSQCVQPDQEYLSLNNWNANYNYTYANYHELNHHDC
The settings on record: protein: recombinant; tags: N-terminal GST; dsDNA, one strand shown. Put shortly:
as §1

Test [5] concerns the target ELF4 (Homo sapiens, UniProt Q99607 1-663). The settings on record: protein: recombinant; tags: N-terminal GST; dsDNA, one strand shown. Put shortly: as §1
Test [6] deals with T3, ELK4 (Homo sapiens, UniProt P28324-2 1-405).
T3 sequence: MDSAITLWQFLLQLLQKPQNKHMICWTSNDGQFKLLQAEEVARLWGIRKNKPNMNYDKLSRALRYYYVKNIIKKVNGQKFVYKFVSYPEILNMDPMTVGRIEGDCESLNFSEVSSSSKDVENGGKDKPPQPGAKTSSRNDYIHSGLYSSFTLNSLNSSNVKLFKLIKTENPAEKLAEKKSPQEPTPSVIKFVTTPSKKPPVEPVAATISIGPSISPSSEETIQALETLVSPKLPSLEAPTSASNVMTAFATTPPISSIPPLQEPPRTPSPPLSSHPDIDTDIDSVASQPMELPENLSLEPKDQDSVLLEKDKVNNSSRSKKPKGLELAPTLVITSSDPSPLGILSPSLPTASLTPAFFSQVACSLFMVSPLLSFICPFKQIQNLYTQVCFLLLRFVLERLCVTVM
The settings on record: protein: recombinant; tags: N-terminal GST; dsDNA, one strand shown. Put shortly:
as §1

Test [7] deals with T4, ETV2 (Homo sapiens, UniProt O00321 1-342).
T4 sequence: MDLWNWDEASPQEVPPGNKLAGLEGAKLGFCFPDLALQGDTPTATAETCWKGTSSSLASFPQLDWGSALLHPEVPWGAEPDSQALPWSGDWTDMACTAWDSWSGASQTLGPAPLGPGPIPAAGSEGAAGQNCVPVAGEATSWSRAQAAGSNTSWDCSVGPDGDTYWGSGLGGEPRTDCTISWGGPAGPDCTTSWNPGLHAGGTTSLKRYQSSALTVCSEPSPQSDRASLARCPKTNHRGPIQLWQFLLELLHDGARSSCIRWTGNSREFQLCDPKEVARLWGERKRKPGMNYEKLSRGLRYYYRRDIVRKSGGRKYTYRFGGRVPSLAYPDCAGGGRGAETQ
The conditions noted are these: protein: recombinant; tags: N-terminal GST; dsDNA, one strand shown. Put shortly: as §1

Test [8] has as its target T5, ELF3 (Homo sapiens, UniProt P78545 1-371).
T5 sequence: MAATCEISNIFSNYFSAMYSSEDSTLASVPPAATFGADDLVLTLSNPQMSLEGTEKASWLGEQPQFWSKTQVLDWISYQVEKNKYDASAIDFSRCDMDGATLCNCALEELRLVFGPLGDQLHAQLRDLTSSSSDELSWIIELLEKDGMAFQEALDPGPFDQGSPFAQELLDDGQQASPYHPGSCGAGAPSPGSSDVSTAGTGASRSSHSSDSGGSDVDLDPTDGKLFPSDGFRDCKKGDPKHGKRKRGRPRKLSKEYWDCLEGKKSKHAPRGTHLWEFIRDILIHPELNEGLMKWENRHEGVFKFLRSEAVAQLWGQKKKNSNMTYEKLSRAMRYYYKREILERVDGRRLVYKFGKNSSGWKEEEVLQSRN
The conditions noted are these: protein: recombinant; tags: N-terminal GST; dsDNA, one strand shown. Put shortly:
as §1

Test [9] concerns the target CRX (Homo sapiens, UniProt O43186 1-299). The conditions noted are these: protein: recombinant; tags: N-terminal GST; dsDNA, one strand shown. Put shortly: as §1
In test [10] the target is ETV1 (Homo sapiens, UniProt P50549 1-477). The settings on record: protein: recombinant; tags: N-terminal GST; dsDNA, one strand shown. Put shortly: as §1
In test [11] the target is T6, ERF (Homo sapiens, UniProt P50548 1-548).
T6 sequence: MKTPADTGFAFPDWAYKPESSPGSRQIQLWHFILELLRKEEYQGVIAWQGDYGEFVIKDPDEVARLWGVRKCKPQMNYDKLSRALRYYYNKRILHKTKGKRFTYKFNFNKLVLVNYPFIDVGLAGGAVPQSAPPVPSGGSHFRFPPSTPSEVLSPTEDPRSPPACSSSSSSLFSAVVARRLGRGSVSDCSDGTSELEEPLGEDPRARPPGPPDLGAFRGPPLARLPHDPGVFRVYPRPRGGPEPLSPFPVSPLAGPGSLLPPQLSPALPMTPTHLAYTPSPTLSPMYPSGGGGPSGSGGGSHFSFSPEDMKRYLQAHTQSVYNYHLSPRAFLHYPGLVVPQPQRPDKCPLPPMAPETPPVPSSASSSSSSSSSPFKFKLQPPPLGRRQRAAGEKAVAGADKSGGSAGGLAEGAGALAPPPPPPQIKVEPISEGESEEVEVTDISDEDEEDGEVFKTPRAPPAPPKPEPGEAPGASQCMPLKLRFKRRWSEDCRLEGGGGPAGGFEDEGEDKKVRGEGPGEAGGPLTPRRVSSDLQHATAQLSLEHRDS
The conditions noted are these: protein: recombinant; tags: N-terminal GST; dsDNA, one strand shown. Put shortly:
as §1

Test [12] concerns the target T7, ETV3L (Homo sapiens, UniProt Q6ZN32 1-361).
T7 sequence: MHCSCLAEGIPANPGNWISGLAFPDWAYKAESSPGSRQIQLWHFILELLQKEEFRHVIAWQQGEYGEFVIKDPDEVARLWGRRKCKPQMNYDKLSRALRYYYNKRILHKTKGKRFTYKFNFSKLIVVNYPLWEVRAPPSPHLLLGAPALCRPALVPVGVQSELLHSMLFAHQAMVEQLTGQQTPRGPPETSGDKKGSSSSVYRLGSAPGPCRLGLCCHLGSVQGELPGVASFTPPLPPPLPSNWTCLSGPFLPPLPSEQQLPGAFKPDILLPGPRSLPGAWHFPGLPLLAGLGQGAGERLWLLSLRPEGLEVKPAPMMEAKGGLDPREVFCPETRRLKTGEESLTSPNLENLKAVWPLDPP
The conditions noted are these: protein: recombinant; tags: N-terminal GST; dsDNA, one strand shown. Put shortly: as §1

For test [13], the target named is T8, ETS2 (Homo sapiens, UniProt P15036 1-469).
T8 sequence: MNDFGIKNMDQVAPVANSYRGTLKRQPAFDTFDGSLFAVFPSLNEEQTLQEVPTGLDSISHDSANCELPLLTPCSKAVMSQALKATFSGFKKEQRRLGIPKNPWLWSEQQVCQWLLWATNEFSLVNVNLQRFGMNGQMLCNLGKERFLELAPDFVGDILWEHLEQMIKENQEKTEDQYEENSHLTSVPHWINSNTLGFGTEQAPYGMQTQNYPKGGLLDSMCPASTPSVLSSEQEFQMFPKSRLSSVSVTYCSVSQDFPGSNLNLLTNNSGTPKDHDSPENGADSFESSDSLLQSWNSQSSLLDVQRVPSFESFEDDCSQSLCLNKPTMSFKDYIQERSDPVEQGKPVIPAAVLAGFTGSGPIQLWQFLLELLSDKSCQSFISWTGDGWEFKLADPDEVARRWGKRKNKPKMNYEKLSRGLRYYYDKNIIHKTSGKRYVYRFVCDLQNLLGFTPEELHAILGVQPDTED
The conditions noted are these: protein: recombinant; tags: N-terminal GST; dsDNA, one strand shown. Put shortly:
as §1

The target of test [14] is T9, SPDEF (Homo sapiens, UniProt O95238 1-335).
T9 sequence: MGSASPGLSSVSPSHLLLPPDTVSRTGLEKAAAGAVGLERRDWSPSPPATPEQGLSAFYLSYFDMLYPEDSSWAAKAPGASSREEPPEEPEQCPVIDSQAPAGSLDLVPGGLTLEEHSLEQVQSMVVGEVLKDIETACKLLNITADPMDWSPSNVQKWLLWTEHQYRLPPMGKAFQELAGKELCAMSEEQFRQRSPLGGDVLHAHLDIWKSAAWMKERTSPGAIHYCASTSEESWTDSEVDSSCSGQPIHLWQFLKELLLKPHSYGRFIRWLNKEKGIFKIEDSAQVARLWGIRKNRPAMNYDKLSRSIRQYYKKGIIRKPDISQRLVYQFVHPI
The conditions noted are these: protein: recombinant; tags: N-terminal GST; dsDNA, one strand shown. Put shortly:
as §1

Test [15] deals with T10, ETV7 (Homo sapiens, UniProt Q9Y603 1-341).
T10 sequence: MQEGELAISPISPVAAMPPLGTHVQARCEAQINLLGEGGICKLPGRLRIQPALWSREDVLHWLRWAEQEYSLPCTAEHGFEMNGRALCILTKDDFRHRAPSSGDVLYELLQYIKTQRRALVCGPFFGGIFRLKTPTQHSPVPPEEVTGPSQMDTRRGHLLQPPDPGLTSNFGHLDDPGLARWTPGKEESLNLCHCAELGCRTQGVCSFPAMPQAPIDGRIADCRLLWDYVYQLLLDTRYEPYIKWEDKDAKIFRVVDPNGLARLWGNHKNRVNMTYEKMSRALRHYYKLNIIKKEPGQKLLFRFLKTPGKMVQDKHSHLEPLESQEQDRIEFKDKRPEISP
The conditions noted are these: protein: recombinant; tags: N-terminal GST; dsDNA, one strand shown. Put shortly: as §1

The target in test [16] is T11, ELF5 (Homo sapiens, UniProt Q9UKW6-2 1-255).
T11 sequence: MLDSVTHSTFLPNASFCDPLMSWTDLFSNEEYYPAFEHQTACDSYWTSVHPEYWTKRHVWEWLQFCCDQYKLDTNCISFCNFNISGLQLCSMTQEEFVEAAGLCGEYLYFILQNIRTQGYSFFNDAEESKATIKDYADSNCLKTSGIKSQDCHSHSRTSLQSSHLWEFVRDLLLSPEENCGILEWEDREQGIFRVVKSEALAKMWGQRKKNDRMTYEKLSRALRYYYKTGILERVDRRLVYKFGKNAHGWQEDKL
The settings on record: protein: recombinant; tags: N-terminal GST; dsDNA, one strand shown. Put shortly: as §1

The target in test [17] is T12, ETV3 (Homo sapiens, UniProt P41162-2 1-143).
T12 sequence: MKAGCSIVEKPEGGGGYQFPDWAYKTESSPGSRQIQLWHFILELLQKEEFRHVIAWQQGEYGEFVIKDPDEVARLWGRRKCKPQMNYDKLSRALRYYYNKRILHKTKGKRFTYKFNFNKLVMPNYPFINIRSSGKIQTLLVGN
The conditions noted are these: protein: recombinant; tags: N-terminal GST; dsDNA, one strand shown. Put shortly: as §1

Test [18] addresses ETV6 (Homo sapiens, UniProt P41212 1-452). The settings on record: protein: recombinant; tags: N-terminal GST; dsDNA, one strand shown. Put shortly: as §1

Sequence of ETV1 (P50549 whole entry): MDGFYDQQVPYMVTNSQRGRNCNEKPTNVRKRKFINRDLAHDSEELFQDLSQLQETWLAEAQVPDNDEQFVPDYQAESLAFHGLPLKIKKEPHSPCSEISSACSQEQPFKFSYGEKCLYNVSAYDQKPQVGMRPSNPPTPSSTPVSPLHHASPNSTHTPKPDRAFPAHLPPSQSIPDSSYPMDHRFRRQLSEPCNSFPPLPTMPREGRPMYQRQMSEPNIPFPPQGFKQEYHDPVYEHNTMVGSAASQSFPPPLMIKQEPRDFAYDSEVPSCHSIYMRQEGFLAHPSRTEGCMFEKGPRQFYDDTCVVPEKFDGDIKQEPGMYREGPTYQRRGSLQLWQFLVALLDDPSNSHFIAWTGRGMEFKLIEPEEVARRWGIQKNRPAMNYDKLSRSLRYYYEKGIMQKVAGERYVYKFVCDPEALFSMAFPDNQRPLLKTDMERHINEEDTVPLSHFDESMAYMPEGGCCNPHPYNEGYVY
Sequence of ETV6 (P41212 whole entry): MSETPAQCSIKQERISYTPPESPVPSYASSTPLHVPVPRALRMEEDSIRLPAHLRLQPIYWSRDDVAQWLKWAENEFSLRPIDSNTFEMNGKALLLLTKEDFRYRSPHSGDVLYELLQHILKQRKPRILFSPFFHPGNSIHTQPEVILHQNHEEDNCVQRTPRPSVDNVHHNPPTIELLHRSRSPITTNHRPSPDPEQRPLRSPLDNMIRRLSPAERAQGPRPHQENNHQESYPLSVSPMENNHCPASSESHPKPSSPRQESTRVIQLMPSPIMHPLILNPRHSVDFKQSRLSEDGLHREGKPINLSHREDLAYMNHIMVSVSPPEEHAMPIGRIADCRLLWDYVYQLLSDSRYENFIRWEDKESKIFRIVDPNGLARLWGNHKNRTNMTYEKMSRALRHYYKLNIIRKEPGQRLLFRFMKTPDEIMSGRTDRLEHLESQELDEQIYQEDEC
Sequence of ETV5 (P41161 whole entry): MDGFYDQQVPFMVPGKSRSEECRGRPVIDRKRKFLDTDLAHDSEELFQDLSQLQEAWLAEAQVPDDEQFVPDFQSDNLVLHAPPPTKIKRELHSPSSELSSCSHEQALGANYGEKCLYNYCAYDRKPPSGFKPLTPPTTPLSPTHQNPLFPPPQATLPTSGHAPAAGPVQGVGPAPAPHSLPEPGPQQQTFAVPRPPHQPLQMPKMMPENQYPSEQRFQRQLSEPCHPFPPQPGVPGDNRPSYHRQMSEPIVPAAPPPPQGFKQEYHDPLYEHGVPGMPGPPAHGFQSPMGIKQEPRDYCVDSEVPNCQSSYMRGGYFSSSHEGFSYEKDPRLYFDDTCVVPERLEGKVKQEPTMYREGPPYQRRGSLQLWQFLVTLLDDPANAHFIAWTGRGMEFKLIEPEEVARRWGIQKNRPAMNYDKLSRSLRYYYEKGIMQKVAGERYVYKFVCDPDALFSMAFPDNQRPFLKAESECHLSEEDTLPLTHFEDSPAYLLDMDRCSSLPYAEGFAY
Sequence of CRX (O43186 whole entry): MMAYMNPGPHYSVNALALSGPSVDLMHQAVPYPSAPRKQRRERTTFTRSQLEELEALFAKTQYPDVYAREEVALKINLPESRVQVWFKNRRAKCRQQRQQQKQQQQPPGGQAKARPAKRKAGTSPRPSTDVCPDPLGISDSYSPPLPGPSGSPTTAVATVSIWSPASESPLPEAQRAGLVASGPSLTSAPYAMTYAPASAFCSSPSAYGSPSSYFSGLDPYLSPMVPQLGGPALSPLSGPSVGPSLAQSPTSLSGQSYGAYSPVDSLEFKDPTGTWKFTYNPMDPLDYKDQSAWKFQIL
Sequence of HSF1 (Q00613 whole entry): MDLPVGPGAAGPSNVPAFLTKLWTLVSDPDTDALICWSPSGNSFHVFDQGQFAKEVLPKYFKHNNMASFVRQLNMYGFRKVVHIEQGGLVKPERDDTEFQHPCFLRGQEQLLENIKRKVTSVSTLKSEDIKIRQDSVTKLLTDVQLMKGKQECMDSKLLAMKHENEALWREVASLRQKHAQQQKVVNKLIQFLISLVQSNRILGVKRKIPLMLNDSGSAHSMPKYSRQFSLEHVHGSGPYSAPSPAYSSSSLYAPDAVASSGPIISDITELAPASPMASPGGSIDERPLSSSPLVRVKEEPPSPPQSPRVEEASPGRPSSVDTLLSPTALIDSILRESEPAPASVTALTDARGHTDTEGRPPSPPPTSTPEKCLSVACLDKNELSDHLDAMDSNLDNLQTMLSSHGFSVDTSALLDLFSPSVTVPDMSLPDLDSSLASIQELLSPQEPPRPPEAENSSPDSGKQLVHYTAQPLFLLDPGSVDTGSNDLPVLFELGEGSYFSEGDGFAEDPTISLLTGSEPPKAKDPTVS
Sequence of ELF4 (Q99607 whole entry): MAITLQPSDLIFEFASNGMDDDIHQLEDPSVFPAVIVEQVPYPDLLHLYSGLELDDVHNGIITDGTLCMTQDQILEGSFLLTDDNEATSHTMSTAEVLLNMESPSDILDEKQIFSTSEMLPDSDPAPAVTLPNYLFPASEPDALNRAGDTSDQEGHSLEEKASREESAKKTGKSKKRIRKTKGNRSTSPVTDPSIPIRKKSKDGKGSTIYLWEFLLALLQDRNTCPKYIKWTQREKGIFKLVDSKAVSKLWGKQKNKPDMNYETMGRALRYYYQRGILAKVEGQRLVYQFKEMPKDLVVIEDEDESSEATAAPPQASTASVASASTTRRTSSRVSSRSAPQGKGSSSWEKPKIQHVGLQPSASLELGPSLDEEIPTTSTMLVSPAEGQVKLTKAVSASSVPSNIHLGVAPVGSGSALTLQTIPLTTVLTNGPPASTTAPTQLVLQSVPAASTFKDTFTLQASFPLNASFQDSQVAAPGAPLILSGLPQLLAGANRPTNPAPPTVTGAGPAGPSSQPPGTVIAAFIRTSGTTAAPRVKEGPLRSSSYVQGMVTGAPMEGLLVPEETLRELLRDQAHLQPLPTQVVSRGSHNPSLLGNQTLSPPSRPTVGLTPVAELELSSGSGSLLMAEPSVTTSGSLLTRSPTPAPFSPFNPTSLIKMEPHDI

For CCCGTT, the binding signal in test [1] was 1.13 fold enrichment (6-mer frequency, TF over GST control); in test [2], 1.21 fold enrichment (6-mer frequency, TF over GST control); in test [3] it was 1.03 fold enrichment (6-mer frequency, TF over GST control); in [4] it was 1.07 fold enrichment (6-mer frequency, TF over GST control); in [5], 1.15 fold enrichment (6-mer frequency, TF over GST control); in test [6], 1.06 fold enrichment (6-mer frequency, TF over GST control). Moreover, the binding signal in test [7] was 1.18 fold enrichment (6-mer frequency, TF over GST control); in [8] it was 1.26 fold enrichment (6-mer frequency, TF over GST control); in test [9], 1.02 fold enrichment (6-mer frequency, TF over GST control); in [10], 1.03 fold enrichment (6-mer frequency, TF over GST control); in [11], 1.13 fold enrichment (6-mer frequency, TF over GST control); in [12], 1.19 fold enrichment (6-mer frequency, TF over GST control). Also, the binding signal was 1.1 fold enrichment (6-mer frequency, TF over GST control) in [13]; 1.2 fold enrichment (6-mer frequency, TF over GST control) in test [14]; 1.19 fold enrichment (6-mer frequency, TF over GST control) in test [15]; 1.27 fold enrichment (6-mer frequency, TF over GST control) in test [16]; 1.17 fold enrichment (6-mer frequency, TF over GST control) in [17]; 1.16 fold enrichment (6-mer frequency, TF over GST control) in test [18].
